# Measured values: article PMC5700166
# Substitutions are numbered along the chain they refer to.
# Assays:
# Assay in all cases: protein-binding microarray (PBM); PBM: ~300 nM protein, 6 mM HEPES pH 7.8, 80 mM KCl, 0.5 mM EDTA, 0.5 mM EGTA, 6% glycerol, 35 ng/ul poly-dIdC, 1% milk, 1 h, room temperature; Ap Aiptasia and Nv Nematostella (sea anemones) / Co Capsaspora / Aq Amphimedon (sponge) / Dm Drosophila / Hu human; RHD is the Rel homology domain; high values mean tight binding
# Conditions in all cases: dsDNA, one strand shown
# GST-Ap-NF-kB RHD = molecular target: T1, GST-Ap-NF-kB RHD (Exaiptasia pallida (Aiptasia), UniProt A0A913YAJ5 2-422)
# T1 sequence: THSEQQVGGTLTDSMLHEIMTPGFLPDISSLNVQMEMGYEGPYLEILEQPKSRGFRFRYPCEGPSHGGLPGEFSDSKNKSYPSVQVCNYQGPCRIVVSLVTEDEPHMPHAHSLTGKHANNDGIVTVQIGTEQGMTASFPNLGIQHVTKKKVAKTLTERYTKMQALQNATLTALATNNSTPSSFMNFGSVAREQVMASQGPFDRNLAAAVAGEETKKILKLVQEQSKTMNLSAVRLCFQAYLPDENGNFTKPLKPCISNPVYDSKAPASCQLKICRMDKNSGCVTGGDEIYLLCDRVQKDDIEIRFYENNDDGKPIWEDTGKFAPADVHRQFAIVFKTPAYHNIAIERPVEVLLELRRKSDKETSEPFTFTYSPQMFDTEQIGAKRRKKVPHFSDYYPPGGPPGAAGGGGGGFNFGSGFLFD
# [1] = molecular target: T2, GST-Nv-NF-kB (Cys allele) (Nematostella vectensis, UniProt E5G601 2-411)
# T2 sequence: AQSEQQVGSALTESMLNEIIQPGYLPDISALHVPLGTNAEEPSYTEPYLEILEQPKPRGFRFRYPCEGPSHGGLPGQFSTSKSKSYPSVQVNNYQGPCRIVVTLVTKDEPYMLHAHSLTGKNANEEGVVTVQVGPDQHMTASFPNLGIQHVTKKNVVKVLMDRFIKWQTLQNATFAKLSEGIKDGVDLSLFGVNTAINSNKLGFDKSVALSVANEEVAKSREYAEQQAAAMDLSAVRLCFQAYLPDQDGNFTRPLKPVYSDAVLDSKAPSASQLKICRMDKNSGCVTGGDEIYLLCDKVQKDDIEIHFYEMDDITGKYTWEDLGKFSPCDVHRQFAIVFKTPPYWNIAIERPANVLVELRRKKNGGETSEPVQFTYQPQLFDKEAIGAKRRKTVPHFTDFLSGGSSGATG
# [2] = molecular target: T3, GST-Nv-NF-kB (Ser allele) (Nematostella vectensis, UniProt A7UNT2 2-411)
# T3 sequence: T2 sequence with Q21R, C66S, S207N, E215Q, V217A, E225K, A268E, D399E
# GST-Co-NF-kB = molecular target: T4, GST-Co-NF-kB (Capsaspora owczarzaki, UniProt F1ARL5 200-546)
# T4 sequence: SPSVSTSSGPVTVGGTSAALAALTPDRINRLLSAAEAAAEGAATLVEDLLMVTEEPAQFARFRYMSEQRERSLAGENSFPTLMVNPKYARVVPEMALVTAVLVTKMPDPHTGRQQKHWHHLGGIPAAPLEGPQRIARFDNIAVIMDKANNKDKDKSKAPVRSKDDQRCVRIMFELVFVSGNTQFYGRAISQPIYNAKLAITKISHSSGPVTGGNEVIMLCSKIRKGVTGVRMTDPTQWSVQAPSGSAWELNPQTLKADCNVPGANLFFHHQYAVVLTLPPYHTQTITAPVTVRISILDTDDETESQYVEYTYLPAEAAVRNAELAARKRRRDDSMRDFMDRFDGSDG
# GST-Dm-Relish = molecular target: T5, GST-Dm-Relish (Drosophila melanogaster, UniProt Q94527 99-473)
# T5 sequence: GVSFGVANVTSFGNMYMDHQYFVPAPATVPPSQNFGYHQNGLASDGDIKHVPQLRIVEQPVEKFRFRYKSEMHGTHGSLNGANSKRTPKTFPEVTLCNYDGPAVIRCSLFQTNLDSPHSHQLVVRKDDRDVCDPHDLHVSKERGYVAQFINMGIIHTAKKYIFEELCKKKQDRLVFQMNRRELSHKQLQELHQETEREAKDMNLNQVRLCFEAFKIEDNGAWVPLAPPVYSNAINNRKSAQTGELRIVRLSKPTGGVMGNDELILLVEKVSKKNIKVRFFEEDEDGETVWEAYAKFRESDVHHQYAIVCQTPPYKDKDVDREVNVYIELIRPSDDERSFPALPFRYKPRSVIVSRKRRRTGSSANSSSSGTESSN
# GST-Aq-NF-kB = molecular target: T6, GST-Aq-NF-kB (Amphimedon queenslandica, UniProt A9Y5G7 2-389)
# T6 sequence: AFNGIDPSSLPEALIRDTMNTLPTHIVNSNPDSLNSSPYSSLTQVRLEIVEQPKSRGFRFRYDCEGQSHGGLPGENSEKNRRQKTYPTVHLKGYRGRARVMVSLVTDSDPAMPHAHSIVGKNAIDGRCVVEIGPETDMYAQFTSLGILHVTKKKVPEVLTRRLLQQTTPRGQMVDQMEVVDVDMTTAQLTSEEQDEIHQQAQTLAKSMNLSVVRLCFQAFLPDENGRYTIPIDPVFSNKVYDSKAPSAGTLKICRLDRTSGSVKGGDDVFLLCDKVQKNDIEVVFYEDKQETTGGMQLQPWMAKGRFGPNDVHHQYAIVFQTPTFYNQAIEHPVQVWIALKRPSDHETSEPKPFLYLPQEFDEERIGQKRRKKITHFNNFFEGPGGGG
# GST-Hu-p50 = GST-Hu-p50 (Homo sapiens, UniProt P19838 7-356)
# Sequence of GST-Hu-p50 (P19838 7-356): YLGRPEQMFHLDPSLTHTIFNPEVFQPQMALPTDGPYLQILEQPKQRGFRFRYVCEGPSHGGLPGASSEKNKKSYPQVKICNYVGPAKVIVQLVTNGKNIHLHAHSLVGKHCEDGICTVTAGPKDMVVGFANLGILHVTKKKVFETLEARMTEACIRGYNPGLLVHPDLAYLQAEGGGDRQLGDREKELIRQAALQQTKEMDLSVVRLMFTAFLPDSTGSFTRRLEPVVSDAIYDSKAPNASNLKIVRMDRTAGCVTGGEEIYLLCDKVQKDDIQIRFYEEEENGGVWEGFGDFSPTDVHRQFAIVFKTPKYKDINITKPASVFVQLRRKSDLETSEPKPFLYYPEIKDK
Sequence,binding signal (GST-Ap-NF-kB RHD),binding signal [1],binding signal [2],binding signal (GST-Co-NF-kB),binding signal (GST-Dm-Relish),binding signal (GST-Aq-NF-kB),binding signal (GST-Hu-p50)
CCGATTAACATCAGGGAAGTTTATGATGTTAATCGGGTCTTGATTCGCTTGACGCTGCTG,4.29 z-score,4.93 z-score,4.78 z-score,2.58 z-score,3.35 z-score,5.26 z-score,3.73 z-score
CCGATTAACATCAATTCTCCCCCTGATGTTAATCGGGTCTTGATTCGCTTGACGCTGCTG,6.48 z-score,6.19 z-score,8.64 z-score,10.7 z-score,3.06 z-score,5.16 z-score,6.9 z-score
CCGATTAACATCAGGGGGATCCATGATGTTAATCGGGTCTTGATTCGCTTGACGCTGCTG,7.42 z-score,5.12 z-score,6.25 z-score,4.25 z-score,7.45 z-score,5.46 z-score,5.74 z-score
CCGATTAACATCAGAGCTTCCCCTGATGTTAATCGGGTCTTGATTCGCTTGACGCTGCTG,4.5 z-score,5.06 z-score,5.75 z-score,4.37 z-score,3.56 z-score,4.57 z-score,4.17 z-score
CCGATTAACATCAATTTTCCCCATGATGTTAATCGGGTCTTGATTCGCTTGACGCTGCTG,6.24 z-score,7.68 z-score,9.27 z-score,9.2 z-score,2.3 z-score,5.53 z-score,6.08 z-score
CCGATTAACATCAGACTTTCCCCTGATGTTAATCGGGTCTTGATTCGCTTGACGCTGCTG,6.18 z-score,7.69 z-score,8.83 z-score,7.36 z-score,4.9 z-score,6.81 z-score,5.61 z-score
CCGATTAACATCAACTCTCCCCCTGATGTTAATCGGGTCTTGATTCGCTTGACGCTGCTG,5.78 z-score,4.61 z-score,5.62 z-score,7.94 z-score,2.14 z-score,4.72 z-score,4.41 z-score
CCGATTAACATCAGGACGTCCCCTGATGTTAATCGGGTCTTGATTCGCTTGACGCTGCTG,7.08 z-score,6.03 z-score,4.26 z-score,2.18 z-score,5.29 z-score,7.4 z-score,4.57 z-score
CCGATTAACATCAGGGGGGTTAATGATGTTAATCGGGTCTTGATTCGCTTGACGCTGCTG,4.64 z-score,4.44 z-score,4.14 z-score,3.92 z-score,6.25 z-score,4.51 z-score,4.97 z-score
CCGATTAACATCAGGGTTTCCCATGATGTTAATCGGGTCTTGATTCGCTTGACGCTGCTG,3.12 z-score,3.27 z-score,2.81 z-score,2.84 z-score,8.13 z-score,4.6 z-score,2.14 z-score
CCGATTAACATCAAGATTTCCCATGATGTTAATCGGGTCTTGATTCGCTTGACGCTGCTG,2.43 z-score,4.42 z-score,4.61 z-score,4.11 z-score,2.29 z-score,3.35 z-score,3.33 z-score
CCGATTAACATCAGGGGGACCCCTGATGTTAATCGGGTCTTGATTCGCTTGACGCTGCTG,8.92 z-score,5.39 z-score,4.83 z-score,4.63 z-score,9.89 z-score,8.54 z-score,5.02 z-score
CCGATTAACATCAAGGGGGAATATGATGTTAATCGGGTCTTGATTCGCTTGACGCTGCTG,7.61 z-score,8.35 z-score,9.33 z-score,7.86 z-score,4.64 z-score,6.45 z-score,6.95 z-score
CCGATTAACATCACTGAAATCCCTGATGTTAATCGGGTCTTGATTCGCTTGACGCTGCTG,2.61 z-score,2.29 z-score,1.72 z-score,1.34 z-score,3.35 z-score,2.54 z-score,1.71 z-score
CCGATTAACATCAGGCAACCCCCTGATGTTAATCGGGTCTTGATTCGCTTGACGCTGCTG,5.96 z-score,3.96 z-score,3.97 z-score,2.03 z-score,6.58 z-score,6.21 z-score,5.13 z-score
CCGATTAACATCAGGAAATCCCCTGATGTTAATCGGGTCTTGATTCGCTTGACGCTGCTG,10.8 z-score,12.1 z-score,12.5 z-score,4.46 z-score,10.3 z-score,10.9 z-score,8.31 z-score
CCGATTAACATCAGAAATATCCCTGATGTTAATCGGGTCTTGATTCGCTTGACGCTGCTG,2.4 z-score,2.67 z-score,2.09 z-score,1.62 z-score,3.52 z-score,4.26 z-score,3.17 z-score
CCGATTAACATCAGGGGGAGGTATGATGTTAATCGGGTCTTGATTCGCTTGACGCTGCTG,4.66 z-score,4.16 z-score,5.35 z-score,6.26 z-score,2.41 z-score,3.87 z-score,4.35 z-score
CCGATTAACATCAGGGGAAATTATGATGTTAATCGGGTCTTGATTCGCTTGACGCTGCTG,8.88 z-score,10.5 z-score,12.1 z-score,9.24 z-score,6.62 z-score,7.99 z-score,6.95 z-score
CCGATTAACATCAAGGGGGTTCCTGATGTTAATCGGGTCTTGATTCGCTTGACGCTGCTG,9.16 z-score,6.77 z-score,6.26 z-score,1.68 z-score,10.4 z-score,7.2 z-score,6.65 z-score
CCGATTAACATCAGGGAATTTGATGATGTTAATCGGGTCTTGATTCGCTTGACGCTGCTG,3.63 z-score,4.8 z-score,5.71 z-score,3.17 z-score,2.77 z-score,3.69 z-score,3.22 z-score
CCGATTAACATCACATCTCCCCCTGATGTTAATCGGGTCTTGATTCGCTTGACGCTGCTG,6.34 z-score,4.75 z-score,5.94 z-score,7.54 z-score,2.35 z-score,4.36 z-score,5.73 z-score
